In PubChem BioAssay (NCATS):
Where “and” joins values, the source holds several entries; their conditions need not be identical. Equal entries are not always repeated. Records with an inconclusive call do not appear. Calls of active or inactive are those of the source. Unless noted, the call rests on the fitted dose curve; in most records, active means well fitted curve in the direction sought with a large enough effect; inconclusive means small, poorly fitted or top-dose-only effect, or another doubt; inactive means no such curve, though single readings can be large; an effect the other way counts as inactive or inconclusive.

How the values were obtained:
[1] = qHTS profiling for inhibitors of Plasmodium falciparum proliferation (AID 504749); further: nearly all actives have a fitted effect of over 60% in size; further: potency means the concentration at half of the fitted maximal effect;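 on activity, negative = inhibition: 0% = DMSO vehicle and full inhibition = artemisinin control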; conditions: P. falciparum in erythrocytes, SYBR Green DNA, 72 h
Outline: (§1)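 P. falciparum-infected erythrocytes (0.3% parasitemia, 2.5% hematocrit) incubated with compound 72 h at 37 C, 5% CO2. Parasite DNA detected by SYBR Green after lysis, overnight at room temperature; normalised to 0.29 uM artemisinin and DMSO.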

3D7 = assay: as above; conditions: P. falciparum in erythrocytes, SYBR Green DNA, 72 h; series mostly up to 28.7 µM
Outline: as §1

7G8 = assay: as above; conditions: P. falciparum in erythrocytes, SYBR Green DNA, 72 h; series mostly up to 28.7 µM
Outline: as §1

AA1029 = assay: as above; conditions: P. falciparum in erythrocytes, SYBR Green DNA, 72 h; series mostly up to 28.7 µM
Outline: as §1

AS120 = assay: as above; conditions: P. falciparum in erythrocytes, SYBR Green DNA, 72 h; series mostly up to 28.7 µM
Outline: as §1

ATS189 = assay: as above; conditions: P. falciparum in erythrocytes, SYBR Green DNA, 72 h; series mostly up to 28.7 µM
Outline: as §1

[2] = qHTS drug screen for cell cycle checkpoint inhibitors in PARPi-resistant BRCA-mutant ovarian cancer cell lines. (AID 1963452; calls by dose curve; further: potency means the concentration at half of the fitted maximal effect); conditions: PEO1/OlaR viability, CellTiter-Glo luminescence, 96 h; for Z-AUC: stronger effect = lower value
Outline: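 PEO1, PEO4 and PEO1/OlaR ovarian cancer cells, 600 per well, exposed 96 h at 37C to a dilution series. Viability read by CellTiter-Glo luminescence, normalized to DMSO and empty wells; activity summarized as Z-AUC.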

[3] = target: Cytochrome P450 3A4 (Homo sapiens) (UniProt P08684); assay: qHTS for inhibitors of CYP3A4 against the NCATS DSHEA and TCM libraries (AID 1919971);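 further: on the % scale 0 is the no-effect control and ±100 the full control effect; inhibition lowers luminescence from luciferin made by CYP3A4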
Cytochrome P450 3A4 (Homo sapiens), sequence (P08684 whole entry, looked up, canonical isoform): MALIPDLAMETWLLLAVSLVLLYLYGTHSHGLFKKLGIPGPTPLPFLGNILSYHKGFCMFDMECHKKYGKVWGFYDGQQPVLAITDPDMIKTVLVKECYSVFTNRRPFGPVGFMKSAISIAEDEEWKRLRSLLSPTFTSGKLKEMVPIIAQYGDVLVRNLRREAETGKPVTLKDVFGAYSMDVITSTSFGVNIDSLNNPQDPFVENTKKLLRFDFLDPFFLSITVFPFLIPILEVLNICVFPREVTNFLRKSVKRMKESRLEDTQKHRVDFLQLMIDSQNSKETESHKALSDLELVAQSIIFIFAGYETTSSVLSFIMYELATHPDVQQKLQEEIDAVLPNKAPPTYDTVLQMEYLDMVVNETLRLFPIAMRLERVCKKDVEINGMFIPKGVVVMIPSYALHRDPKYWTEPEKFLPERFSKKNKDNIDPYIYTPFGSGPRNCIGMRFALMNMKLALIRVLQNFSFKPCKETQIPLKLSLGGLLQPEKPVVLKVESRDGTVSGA
Outline: (§2)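 Read-out is luminescence after P450-Glo detection (30 min, RT). Before that: 15 min compound–enzyme preincubation, then 30-45 min reaction with 1x NADPH regeneration solution, substrate concentration isoform-specific.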

[4] = target: Cytochrome P450 2D6 (Homo sapiens) (UniProt P10635); assay: qHTS for inhibitors of CYP2D6 against the NCATS DSHEA and TCM libraries (AID 1919972); further: on the % scale 0 is the no-effect control and ±100 the full control effect
Cytochrome P450 2D6 (Homo sapiens), sequence (P10635 whole entry, looked up): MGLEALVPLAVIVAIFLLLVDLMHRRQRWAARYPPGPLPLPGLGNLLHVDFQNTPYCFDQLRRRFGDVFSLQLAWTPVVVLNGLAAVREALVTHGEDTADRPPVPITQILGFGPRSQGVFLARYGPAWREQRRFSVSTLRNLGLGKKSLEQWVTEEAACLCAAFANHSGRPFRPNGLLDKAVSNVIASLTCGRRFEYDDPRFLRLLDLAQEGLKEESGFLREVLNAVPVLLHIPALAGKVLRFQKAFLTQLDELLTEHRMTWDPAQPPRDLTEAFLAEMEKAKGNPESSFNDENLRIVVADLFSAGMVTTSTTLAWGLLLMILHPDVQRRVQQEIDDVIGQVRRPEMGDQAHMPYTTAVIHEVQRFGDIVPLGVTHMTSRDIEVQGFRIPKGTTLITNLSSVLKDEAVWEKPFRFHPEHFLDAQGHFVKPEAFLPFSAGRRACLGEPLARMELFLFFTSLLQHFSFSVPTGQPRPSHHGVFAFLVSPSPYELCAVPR
Outline: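 Luminescent P450-Glo read-out of CYP2D6 turnover of a luciferin substrate after NADPH-driven reaction of 30-45 min at room temperature. Compounds were first preincubated 15 min with enzyme at titrated concentrations; quinidine was the intraplate control.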

[5] = target: Cytochrome P450 2C9 (Homo sapiens) (UniProt P11712); assay: qHTS for inhibitors of CYP2C9 against the NCATS DSHEA and TCM libraries (AID 1919973);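 further: luminogenic pro-luciferin CYP2C9 substrate turned into luciferin with NADPH regeneration; on the % scale 0 is the no-effect control and ±100 the full control effect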
Cytochrome P450 2C9 (Homo sapiens), sequence (P11712 whole entry, looked up): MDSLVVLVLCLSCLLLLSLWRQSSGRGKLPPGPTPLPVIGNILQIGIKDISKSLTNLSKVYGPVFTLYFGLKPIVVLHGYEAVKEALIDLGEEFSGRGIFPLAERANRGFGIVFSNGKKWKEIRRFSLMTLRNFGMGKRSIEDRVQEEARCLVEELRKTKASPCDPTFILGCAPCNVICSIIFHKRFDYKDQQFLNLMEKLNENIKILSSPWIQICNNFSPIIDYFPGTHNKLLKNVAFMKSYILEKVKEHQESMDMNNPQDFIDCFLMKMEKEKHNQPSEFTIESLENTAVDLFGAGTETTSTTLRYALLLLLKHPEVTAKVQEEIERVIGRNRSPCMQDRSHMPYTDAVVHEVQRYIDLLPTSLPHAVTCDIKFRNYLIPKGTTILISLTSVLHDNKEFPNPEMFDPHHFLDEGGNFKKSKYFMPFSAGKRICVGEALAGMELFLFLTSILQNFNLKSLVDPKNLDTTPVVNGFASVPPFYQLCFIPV
Outline: as §2

[6] = KB-3-1 P-gp reporter qHTS against the NCATS DSHEA and TCM libraries (AID 1919975); further: 0% is about no effect
Outline: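 KB-3-1 parental line, 1536-well qHTS: cells seeded, ~4 h attachment, pintool compound addition, ~72 h at 37C, then CellTiter-Glo, 30 min RT, luminescence. Concentration-response format.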

[7] = qHTS Counterscreen for compound interference against the NCATS DSHEA and TCM libraries (AID 1919978); conditions: firefly luciferase detection reagent interference, luminescence;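 further: compounds preincubated with 1 µM D-luciferin or buffer before detection reagent; % of control where 0% means no effect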
Outline: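 Compounds, titrated from 19.5 nM to 39.8 uM final, were pinned onto 1 uM D-luciferin or plain 100 mM potassium phosphate. After 15 min at room temperature, luciferin detection reagent was added for 30 min before the luminescence read.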

[8] = Dual reporter qHTS for agonist of Pregnane X Receptor (hPXR) against the NCATS DSHEA and TCM libraries: Fluorescence readout (AID 1920058); further: 0% is about no effect
Outline: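 HepG2 hPXR-Luc, 2000 cells/well, 5 h attach; cpds ~24 h, 37 °C/5% CO2; CellTiter-Fluor 1 h; fluor. Ex/Em 405/540 nm = viability.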

[9] = target: Nuclear receptor subfamily 1 group I member 2 (Homo sapiens) (UniProt O75469); assay: Dual reporter qHTS for agonist of Pregnane X Receptor (hPXR) against the NCATS DSHEA and TCM libraries: Luminescence readout (AID 1920059); further: 0% is about no effect
Nuclear receptor subfamily 1 group I member 2 (Homo sapiens), sequence (O75469 whole entry, looked up): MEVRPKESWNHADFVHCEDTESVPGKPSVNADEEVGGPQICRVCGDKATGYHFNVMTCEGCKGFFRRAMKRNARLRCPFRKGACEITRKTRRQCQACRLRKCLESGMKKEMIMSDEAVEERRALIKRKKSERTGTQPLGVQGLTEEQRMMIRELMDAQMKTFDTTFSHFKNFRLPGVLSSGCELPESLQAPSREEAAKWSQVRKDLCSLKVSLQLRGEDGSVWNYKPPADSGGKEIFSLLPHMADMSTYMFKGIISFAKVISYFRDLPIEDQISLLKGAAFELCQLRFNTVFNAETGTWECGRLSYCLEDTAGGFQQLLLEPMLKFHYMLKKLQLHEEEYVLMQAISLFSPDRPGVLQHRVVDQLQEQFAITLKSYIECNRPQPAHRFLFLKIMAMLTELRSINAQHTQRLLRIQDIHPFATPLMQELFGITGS
Outline: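 hPXR-Luc HepG2 cells, 2000/well in 5% charcoal-stripped FBS medium, attached 5 h, then exposed 24 h at 37C to compounds. Viability by CellTiter-Fluor, then luciferase luminescence with ONE-Glo.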

[10] = target: Nuclear receptor subfamily 1 group I member 2 (Homo sapiens) (UniProt O75469); assay: Dual reporter qHTS for antagonist of Pregnane X Receptor (hPXR) against the NCATS DSHEA and TCM libraries: Luminescence Readout (AID 1920060);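 further: HepG2 cells carrying hPXR luciferase reporter stimulated with rifampicin at 2 µM; 0% is about no effect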
Outline: (§3)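 hPXR-Luc HepG2 cells exposed 24 h at 37 C to compounds with 2 uM rifampicin in antagonist mode; luciferase luminescence measured by ONE-Glo, with CellTiter-Fluor viability read beforehand.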

[11] = Dual reporter qHTS for antagonist of Pregnane X Receptor (hPXR) against the NCATS DSHEA and TCM libraries: Fluorescence Readout (AID 1920061); further: 0% is about no effect
Outline: as §3

[12] = tested on: Nanoluciferase (engineered Oplophorus gracilirostris luciferase); assay: Primary Nanoluciferase (NLuc) qHTS assay for identification of artifact compounds. (AID 1845222);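 further: NLuc secreted into diluted conditioned medium of S16 cells; 0% = DMSO and -100% = no enzyme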
Outline: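 qHTS format, against NLuc in S16 cell-conditioned medium. Nano-Glo substrate 1:100 was added after 15 min at room temperature. Luminescence was taken after a further 5 min.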

[13] = target: Cytochrome P450 2C19 (Homo sapiens) (UniProt P33261); assay: qHTS for inhibitors of CYP2C19 against the NCATS DSHEA and TCM libraries (AID 1919974);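 further: luminescence from luciferin released by CYP2C19 oxidation of a pro-luciferin substrate; on the % scale 0 is the no-effect control and ±100 the full control effect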
Cytochrome P450 2C19 (Homo sapiens), sequence (P33261 whole entry, looked up): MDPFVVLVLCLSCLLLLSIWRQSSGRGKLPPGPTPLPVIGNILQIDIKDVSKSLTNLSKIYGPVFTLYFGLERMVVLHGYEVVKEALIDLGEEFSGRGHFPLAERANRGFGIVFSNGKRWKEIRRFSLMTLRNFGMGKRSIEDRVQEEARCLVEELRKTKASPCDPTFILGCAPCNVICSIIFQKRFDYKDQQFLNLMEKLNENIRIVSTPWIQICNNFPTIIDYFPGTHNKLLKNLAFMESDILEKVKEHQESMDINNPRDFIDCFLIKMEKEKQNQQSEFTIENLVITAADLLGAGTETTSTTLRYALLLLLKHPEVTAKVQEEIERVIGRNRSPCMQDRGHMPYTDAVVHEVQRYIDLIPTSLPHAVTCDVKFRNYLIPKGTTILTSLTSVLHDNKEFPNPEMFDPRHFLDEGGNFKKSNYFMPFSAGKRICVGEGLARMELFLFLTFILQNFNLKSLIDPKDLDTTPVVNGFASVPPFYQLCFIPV
Outline: as §2

[14] = target: Cytochrome P450 1A2 (Homo sapiens) (UniProt P05177); assay: qHTS for inhibitors of CYPIA2 against the NCATS DSHEA and TCM libraries (AID 1919976);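 further: light from luciferin formed by CYP1A2 from a pro-luciferin substrate; on the % scale 0 is the no-effect control and ±100 the full control effect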
Cytochrome P450 1A2 (Homo sapiens), sequence (P05177 whole entry, looked up): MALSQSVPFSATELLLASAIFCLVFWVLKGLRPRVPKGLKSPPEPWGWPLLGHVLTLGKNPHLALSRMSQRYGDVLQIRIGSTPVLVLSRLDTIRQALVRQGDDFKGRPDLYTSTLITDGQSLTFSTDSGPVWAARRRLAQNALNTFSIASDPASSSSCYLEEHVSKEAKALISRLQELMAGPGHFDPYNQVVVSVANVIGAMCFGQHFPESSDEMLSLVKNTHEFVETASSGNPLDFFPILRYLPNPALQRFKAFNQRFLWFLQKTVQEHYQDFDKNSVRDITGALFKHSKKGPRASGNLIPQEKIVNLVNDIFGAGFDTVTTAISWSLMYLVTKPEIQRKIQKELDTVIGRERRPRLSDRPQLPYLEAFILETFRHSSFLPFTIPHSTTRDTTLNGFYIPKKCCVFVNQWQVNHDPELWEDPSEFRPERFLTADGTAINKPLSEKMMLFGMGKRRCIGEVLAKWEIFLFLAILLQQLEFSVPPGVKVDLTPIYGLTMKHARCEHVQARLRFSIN
Outline: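 CYP1A2 + luciferin substrate, 100 mM KPO4-type buffer; cmpd 15 min RT; 1x NADPH regen, 30-45 min RT dark; detection reagent 30 min RT; luminescence. Minus-enzyme wells as background; furafylline intraplate control.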

[15] = at 28.7 µM (top of the series), parasite line A
[16] = at 28.7 µM (top of the series), parasite line B
[17] = measured here: PEO1 parental Z-AUC
[18] = at 12.8 µM (top of the series), parasite line A
[19] = at 12.8 µM (top of the series), parasite line B

CCOC(=O)c1ccc(O)cc1
inactive: activity, negative = inhibition [1, 15] 6.51% | activity, negative = inhibition [1, 16] -7.49% | Potency (3D7) | Potency (7G8) | Potency (AA1029) | Potency (AS120) | Potency (ATS189)

CN(N=O)C(=O)N[C@@H]1[C@@H](O)[C@H](O)[C@@H](CO)O[C@@H]1O
0.737: Z-AUC ([2]; measured here: PEO4 Z-AUC)
0.655: Z-AUC [2, 17]
inactive: Z-AUC [2] 1.08

NCC(=O)CCC(=O)O
inactive: activity, negative = inhibition [1, 15] 2.38% | activity, negative = inhibition [1, 16] -2.04% | Potency (3D7) | Potency (7G8) | Potency (AA1029) | Potency (AS120) | Potency (ATS189)

NC(N)=NCCC[C@H](N)C(=O)O
inactive: outcome [3] | outcome [4] | outcome [5] | outcome [6] | max response [7] -2.87% | outcome [8] | outcome [9] | outcome [10] | outcome [11]

COc1cc(C)c(Cc2cnc(N)nc2N)cc1OC
active: Potency ([1]; parasite line A) 4470 nM | Potency ([1]; parasite line B) 11200 nM | Potency (3D7) 11200 nM
inactive: Potency (7G8) | Potency (AA1029) | Potency (AS120) | Potency (ATS189)

CN(C)CCN(Cc1ccccc1)c1ccccn1
inactive: activity, negative = inhibition [1, 15] -2.14% | activity, negative = inhibition [1, 16] 9.22% | Potency (3D7) | Potency (7G8)

CC1=C(/C=C/C(C)=C/C=C/C(C)=C/C(=O)O)C(C)(C)CCC1
0.421: Z-AUC ([2]; measured here: PEO4 Z-AUC)
inactive: Z-AUC [2] -0.215 | activity, negative = inhibition [1, 15] 11.8% | activity, negative = inhibition [1, 16] -26.7% | Potency (3D7) | Potency (7G8) | Potency (AA1029) | Potency (AS120) | Potency (ATS189)
0.0467: Z-AUC [2, 17]

Nc1ccc(S(=O)(=O)Nc2ccccc2)cc1
inactive: activity, negative = inhibition [1, 15] -9.52% | activity, negative = inhibition [1, 16] 11.6% | Potency (3D7) | Potency (7G8) | Potency (AA1029) | Potency (AS120) | Potency (ATS189)

Cc1ccc2nc(N)[nH]c(=O)c2c1Sc1ccncc1
inactive: outcome [12]
active: Potency ([1]; parasite line A) 7940 nM | Potency ([1]; parasite line B) 11200 nM | Potency (7G8) 5620 nM | Potency (AA1029) 11200 nM | Potency (AS120) 4470 nM | Potency (ATS189) 8910 nM

CC(=O)O[C@@]12CO[C@@H]1C[C@H](O)[C@@]1(C)C(=O)[C@H](O)C3=C(C)[C@@H](OC(=O)[C@H](O)[C@@H](NC(=O)OC(C)(C)C)c4ccccc4)C[C@@](O)([C@@H](OC(=O)c4ccccc4)[C@H]21)C3(C)C
active: Potency [2] 8.7 nM
-3.1: Z-AUC ([2]; measured here: PEO4 Z-AUC)
-2.65: Z-AUC [2, 17]

CC1=C(C/C=C(\C)CCC[C@H](C)CCC[C@H](C)CCCC(C)C)C(=O)c2ccccc2C1=O
inactive: outcome [4] | outcome [6] | max response [7] -2.28% | outcome [8] | outcome [10] | outcome [11]

NC(=O)NNc1ccccc1
inactive: activity, negative = inhibition [1, 15] -7.35% and 18% | activity, negative = inhibition [1, 16] 13.9% and 11.9% | Potency (3D7) | Potency (7G8) | Potency (AA1029) | Potency (AS120) | Potency (ATS189)

CC(=O)OCC(=O)[C@@]1(O)CC[C@H]2[C@@H]3CCC4=CC(=O)CC[C@]4(C)[C@H]3C(=O)C[C@@]21C
-0.142: Z-AUC [2, 17]
-0.613: Z-AUC ([2]; measured here: PEO4 Z-AUC)
inactive: Z-AUC [2] -1.11

O=C1NC(=O)[C@@]2(CCOc3ccc(F)cc32)N1
inactive: activity, negative = inhibition [1, 15] 7.16% | activity, negative = inhibition [1, 16] 9.22% | Potency (3D7) | Potency (7G8) | Potency (AA1029) | Potency (AS120) | Potency (ATS189)

CC[C@H]1CN2CCc3cc(OC)c(OC)cc3[C@@H]2C[C@@H]1C[C@H]1NCCc2cc(OC)c(OC)cc21
-0.835: Z-AUC [2, 17]
-0.876: Z-AUC ([2]; measured here: PEO4 Z-AUC)
inactive: Z-AUC [2] -0.485

O=C(O)c1ccccc1O
inactive: outcome [3] | outcome [4] | outcome [5] | outcome [13] | outcome [6] | outcome [14] | max response [7] -0.219% | outcome [8] | outcome [9] | outcome [10] | outcome [11] | activity, negative = inhibition [1, 15] 0.135% | activity, negative = inhibition [1, 16] 11.3% | Potency (3D7) | Potency (7G8) | Potency (AA1029) | Potency (AS120) | Potency (ATS189)

CCCCN(CCCC)CC(O)c1cc(Cl)cc2c1-c1ccc(Cl)cc1/C2=C/c1ccc(Cl)cc1 (configuration not stated)
active: Potency ([1]; parasite line A) 25.1 nM | Potency ([1]; parasite line B) 7.1 nM | Potency (3D7) 15.8 nM | Potency (7G8) 2.8 nM | Potency (AA1029) 14.1 nM | Potency (AS120) 10 nM | Potency (ATS189) 12.6 nM
inactive: Z-AUC [2] -0.171
-0.362: Z-AUC [2, 17]
-0.228: Z-AUC ([2]; measured here: PEO4 Z-AUC)

CNC(=O)Oc1ccc2c(c1)[C@]1(C)CCN(C)[C@@H]1N2C
inactive: outcome [12]
active: Potency ([1]; parasite line A) 1580 nM | Potency ([1]; parasite line B) 2000 nM | Potency (3D7) 3550 nM | Potency (7G8) 2240 nM | Potency (AS120) 2000 nM | Potency (ATS189) 2240 nM

CC(=O)Oc1ccc(C2(c3ccc(OC(C)=O)cc3)C(=O)Nc3ccccc32)cc1
inactive: activity, negative = inhibition [1, 15] 5.01% and 7.68% | activity, negative = inhibition [1, 16] 2.92% and 4.08% | Potency (3D7) | Potency (7G8) | Potency (AA1029) | Potency (AS120) | Potency (ATS189)

COc1cc2[nH]c(=O)[nH]c(=O)c2cc1OC
inactive: activity, negative = inhibition [1, 18] -1.12% | activity, negative = inhibition [1, 19] -2.32% | Potency (3D7) | Potency (7G8) | Potency (AA1029) | Potency (AS120) | Potency (ATS189)

Cc1cc2c(cc1S(N)(=O)=O)S(=O)(=O)CCC2
inactive: activity, negative = inhibition [1, 18] -1.89% | activity, negative = inhibition [1, 19] 2.51% | Potency (3D7) | Potency (7G8) | Potency (AA1029) | Potency (AS120) | Potency (ATS189)

CN1CCCCC1CCN1c2ccccc2Sc2ccc(S(C)=O)cc21 (configuration not stated)
active: Potency (7G8) 10000 nM
inactive: activity, negative = inhibition [1, 15] -4.2% | activity, negative = inhibition [1, 16] 5.63% | Potency (3D7)

OC[C@H]1O[C@@H](O[C@@H]2[C@@H](CO)O[C@](O)(CO)[C@H]2O)[C@H](O)[C@@H](O)[C@H]1O
inactive: Z-AUC [2] -0.433
-0.31: Z-AUC [2, 17]
-0.255: Z-AUC ([2]; measured here: PEO4 Z-AUC)

CCN(CC)CCNC(C(=O)OCCC(C)C)c1ccccc1 (configuration not stated)
active: Potency (7G8) 12600 nM
inactive: activity, negative = inhibition [1, 15] 6.18% | activity, negative = inhibition [1, 16] 14.1% | Potency (3D7)
